Laboratory results from PubChem BioAssay.
Calls of active or inactive are those of the source.

How the values were obtained:
[1] = system: PRMT1 (protein arginine N-methyltransferase 1); assay: PRMT1 binders on small-molecule microarrays, primary screen, biochemical, small-molecule microarray, 635 nm fluorescence (AID 1088); settings: small-molecule microarray binding, higher = more signal;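 note: binding of Prmt1 protein to compounds spotted on small-molecule microarray slides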
[2] = yeast growth modulation, basal conditions, primary screen, YJM789 clinical isolate, OD600, 24 h (AID 1089);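 note: growth of clinical yeast isolate S. cerevisiae YJM 789 seeded 1000 cells per well; test concentration not given here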; settings: S. cerevisiae YJM789 growth, higher = more signal, called active from +8 up or from −8 down
[3] = fission yeast growth modulation, primary screen, strain 972, OD600, 24 h, no modulator (AID 1090);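 note: basal condition with compound alone and no growth modifier present; test concentration not given here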; settings: S. pombe 972 growth, higher = more signal, called active from +8 up or from −8 down
[4] = S. cerevisiae growth modulation with rapamycin, primary screen, strain BY4716, OD600, 96 h (AID 1091); settings: higher = more signal, called active from +8 up or from −8 down; note: test concentration not given here
[5] = molecular target: Torsin-1A-interacting protein 2 (Homo sapiens) (UniProt Q8NFQ8); assay: LULL1 binders on small-molecule microarray, primary screen, cell lysate, human LULL1 lysate, 635/667 nm fluorescence (AID 1092); settings: hLULL1 lysate binding, 635 nm fluorescence, higher = more signal;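 note: probe is lysate of COS7 cells overexpressing human LULL1; score merges per-feature 667 nm fluorescence with signal-to-noise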
Torsin-1A-interacting protein 2 (Homo sapiens), sequence (Q8NFQ8 whole entry, looked up): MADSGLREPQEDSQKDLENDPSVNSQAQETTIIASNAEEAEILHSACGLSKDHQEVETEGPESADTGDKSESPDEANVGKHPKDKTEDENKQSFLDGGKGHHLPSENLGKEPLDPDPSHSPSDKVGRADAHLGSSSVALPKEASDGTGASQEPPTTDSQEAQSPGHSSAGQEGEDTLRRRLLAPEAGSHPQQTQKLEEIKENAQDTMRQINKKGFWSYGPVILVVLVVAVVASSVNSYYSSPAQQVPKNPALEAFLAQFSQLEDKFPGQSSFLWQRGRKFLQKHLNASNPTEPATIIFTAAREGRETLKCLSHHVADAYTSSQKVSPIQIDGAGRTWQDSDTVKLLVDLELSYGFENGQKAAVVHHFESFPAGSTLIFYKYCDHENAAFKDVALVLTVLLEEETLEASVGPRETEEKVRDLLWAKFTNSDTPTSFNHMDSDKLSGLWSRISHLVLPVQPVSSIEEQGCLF

[6] = E. coli growth modulation, two-sided OD650, primary screen, E. coli filamentation project, strain DRC41, 24 h (AID 1093); settings: OD650, 24 h, higher = more signal, called active from +8 up or from −8 down;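 note: MC1000 strain lacking acrAB efflux and sulA so SOS filamentation is blocked; test concentration not given here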
[7] = small-molecule microarray binders of probe aLefty2, primary screen, biochemical, biotinylated probe, 635/667 nm fluorescence (AID 1094); settings: higher = more signal;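 note: score merges spot fluorescence near 667 nm with spot signal-to-noise ratio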
[8] = system: Noggin (protein binding on small-molecule microarray); assay: Noggin binders on small-molecule microarray, primary screen, biochemical, 635/667 nm fluorescence (AID 1095); settings: 635 nm fluorescence, higher = more signal;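 note: score merges 667 nm feature fluorescence with signal to noise over triplicate slides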
[9] = molecular target: Neurogenic locus notch homolog protein 3 (Homo sapiens) (UniProt Q9UM47); assay: NOTCH3 binders on small-molecule microarray, primary screen, biochemical, 635/667 nm fluorescence (AID 1096); settings: NOTCH3 binding, 635 nm fluorescence, higher = more signal
Neurogenic locus notch homolog protein 3 (Homo sapiens), sequence (Q9UM47 whole entry, looked up): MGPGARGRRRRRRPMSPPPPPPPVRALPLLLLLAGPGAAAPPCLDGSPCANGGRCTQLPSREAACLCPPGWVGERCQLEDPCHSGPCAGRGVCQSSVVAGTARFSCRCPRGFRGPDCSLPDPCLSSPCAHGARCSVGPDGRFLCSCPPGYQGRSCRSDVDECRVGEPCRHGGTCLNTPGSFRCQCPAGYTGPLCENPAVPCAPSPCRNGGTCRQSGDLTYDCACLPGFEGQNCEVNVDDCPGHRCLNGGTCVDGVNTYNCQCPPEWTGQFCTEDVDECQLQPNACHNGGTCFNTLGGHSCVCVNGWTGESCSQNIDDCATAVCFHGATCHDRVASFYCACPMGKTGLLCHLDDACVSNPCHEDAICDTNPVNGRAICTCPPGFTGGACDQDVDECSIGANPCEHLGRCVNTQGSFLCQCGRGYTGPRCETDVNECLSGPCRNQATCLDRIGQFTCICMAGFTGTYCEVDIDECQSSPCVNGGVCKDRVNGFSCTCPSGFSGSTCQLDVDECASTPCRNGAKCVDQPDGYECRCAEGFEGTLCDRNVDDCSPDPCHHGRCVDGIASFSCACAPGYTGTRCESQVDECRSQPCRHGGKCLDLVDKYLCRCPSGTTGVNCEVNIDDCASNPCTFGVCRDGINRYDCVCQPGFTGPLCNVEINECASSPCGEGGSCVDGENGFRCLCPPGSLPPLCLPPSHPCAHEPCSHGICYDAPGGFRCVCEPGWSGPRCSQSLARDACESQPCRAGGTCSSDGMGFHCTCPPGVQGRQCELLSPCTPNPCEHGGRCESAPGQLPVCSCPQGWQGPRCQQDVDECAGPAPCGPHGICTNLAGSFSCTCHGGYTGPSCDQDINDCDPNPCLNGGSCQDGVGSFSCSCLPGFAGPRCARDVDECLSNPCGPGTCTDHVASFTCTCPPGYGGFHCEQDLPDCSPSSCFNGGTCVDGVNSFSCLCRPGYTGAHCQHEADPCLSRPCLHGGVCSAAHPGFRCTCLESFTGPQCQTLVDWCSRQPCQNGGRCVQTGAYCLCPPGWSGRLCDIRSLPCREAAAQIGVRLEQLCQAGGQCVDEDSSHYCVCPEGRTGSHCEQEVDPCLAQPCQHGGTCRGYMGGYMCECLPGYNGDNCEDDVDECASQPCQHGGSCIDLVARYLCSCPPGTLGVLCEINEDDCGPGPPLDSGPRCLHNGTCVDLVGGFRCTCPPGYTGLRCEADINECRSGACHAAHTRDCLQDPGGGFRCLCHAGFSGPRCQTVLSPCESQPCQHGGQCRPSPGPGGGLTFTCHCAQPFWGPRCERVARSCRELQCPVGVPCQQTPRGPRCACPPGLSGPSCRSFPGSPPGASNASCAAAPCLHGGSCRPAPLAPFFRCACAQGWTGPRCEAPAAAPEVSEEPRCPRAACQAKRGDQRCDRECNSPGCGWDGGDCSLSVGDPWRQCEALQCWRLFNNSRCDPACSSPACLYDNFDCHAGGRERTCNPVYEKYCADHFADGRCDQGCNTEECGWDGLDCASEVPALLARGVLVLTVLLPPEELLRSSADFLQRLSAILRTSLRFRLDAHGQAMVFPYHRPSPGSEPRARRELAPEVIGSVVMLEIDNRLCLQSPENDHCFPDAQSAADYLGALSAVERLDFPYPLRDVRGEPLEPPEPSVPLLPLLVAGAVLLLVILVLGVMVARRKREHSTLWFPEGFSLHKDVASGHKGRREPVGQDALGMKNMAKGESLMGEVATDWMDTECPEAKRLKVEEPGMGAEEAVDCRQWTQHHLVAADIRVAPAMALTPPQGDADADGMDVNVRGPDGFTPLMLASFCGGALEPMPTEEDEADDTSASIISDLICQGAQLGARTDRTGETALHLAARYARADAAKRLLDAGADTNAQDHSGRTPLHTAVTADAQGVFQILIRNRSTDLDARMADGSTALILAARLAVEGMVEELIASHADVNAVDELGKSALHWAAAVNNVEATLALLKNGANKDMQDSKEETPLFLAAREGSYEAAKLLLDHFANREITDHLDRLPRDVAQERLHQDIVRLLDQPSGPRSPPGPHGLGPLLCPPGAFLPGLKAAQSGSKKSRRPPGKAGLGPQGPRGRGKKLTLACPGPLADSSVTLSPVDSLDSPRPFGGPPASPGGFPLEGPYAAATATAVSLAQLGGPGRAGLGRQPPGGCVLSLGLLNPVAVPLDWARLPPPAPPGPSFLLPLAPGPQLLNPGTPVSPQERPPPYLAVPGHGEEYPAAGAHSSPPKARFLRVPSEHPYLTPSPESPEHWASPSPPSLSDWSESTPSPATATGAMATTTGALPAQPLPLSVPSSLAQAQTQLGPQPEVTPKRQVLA

[10] = small-molecule microarray binders of probe aEGFR, primary screen, biochemical, biotinylated probe, 635/667 nm fluorescence (AID 1097); settings: higher = more signal;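 note: probe is a biotinylated anti-EGFR antibody binding compounds printed on slides; score combines fluorescence near 667 nm and signal to noise of each spot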
[11] = system: Plasmodium falciparum Sir2 (PF13_0152, Sir2A); assay: pfSir2 binders on small-molecule microarrays, primary screen, biochemical, small-molecule microarray, 635 nm fluorescence (AID 1098); settings: small-molecule microarray binding, fluorescence 635 nm; higher = more signal;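 note: score merges spot fluorescence intensity with its signal-to-noise ratio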
[12] = small-molecule microarray binders of probe aDKK1, primary screen, biochemical, biotinylated probe, 635/667 nm fluorescence (AID 1099); settings: higher = more signal;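 note: score merges 667nm spot fluorescence with signal to noise across triplicate slides; reference of the scale not given here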
[13] = small-molecule microarray binders of probe aCHRDL2, primary screen, biochemical, biotinylated probe, 635/667 nm fluorescence (AID 1100); settings: higher = more signal
[14] = splicing luciferase reporter signal modulators, primary screen, spliceosome inhibition project, cell-based, HEK293, splice +/- reporter (AID 1101); settings: luminescence, 24 h, higher = more signal, called active from +8 up or from −8 down;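 note: HEK293 cells carrying a splicing-competent luciferase reporter gene; test concentration not given here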
[15] = molecular target: Fibroblast growth factor 10 (Homo sapiens) (UniProt O15520); assay: FGF10 binders on small-molecule microarrays, primary screen, biochemical, small-molecule microarray, 635 nm fluorescence (AID 1102); settings: FGF10 binding, fluorescence 635 nm, higher = more signal
Fibroblast growth factor 10 (Homo sapiens), sequence (O15520 whole entry, looked up): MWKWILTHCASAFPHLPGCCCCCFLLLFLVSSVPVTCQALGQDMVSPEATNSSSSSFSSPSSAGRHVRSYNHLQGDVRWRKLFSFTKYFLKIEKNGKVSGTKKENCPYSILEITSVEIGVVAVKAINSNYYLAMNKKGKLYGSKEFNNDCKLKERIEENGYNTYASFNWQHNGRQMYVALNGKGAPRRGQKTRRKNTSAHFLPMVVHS

[16] = system: glycogen synthase kinase-3 (GSK3A per assay name; protocol says GSK3B); assay: GSK3 binders on small-molecule microarrays, primary screen, biochemical, small-molecule microarray, 635 nm fluorescence, GSK3A (AID 1103); settings: small-molecule microarray binding, fluorescence 635 nm; higher = more signal; note: the record names both GSK3A and GSK3B
[17] = molecular target: Epidermal growth factor receptor (Homo sapiens) (UniProt P00533); assay: EGFR binders on small-molecule microarrays, primary screen, biochemical, small-molecule microarray, 635 nm fluorescence (AID 1104); settings: EGFR binding, higher = more signal;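 note: score merges 667 nm emission intensity with spot signal to noise over triplicate slides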
Epidermal growth factor receptor (Homo sapiens), sequence (P00533 whole entry, looked up): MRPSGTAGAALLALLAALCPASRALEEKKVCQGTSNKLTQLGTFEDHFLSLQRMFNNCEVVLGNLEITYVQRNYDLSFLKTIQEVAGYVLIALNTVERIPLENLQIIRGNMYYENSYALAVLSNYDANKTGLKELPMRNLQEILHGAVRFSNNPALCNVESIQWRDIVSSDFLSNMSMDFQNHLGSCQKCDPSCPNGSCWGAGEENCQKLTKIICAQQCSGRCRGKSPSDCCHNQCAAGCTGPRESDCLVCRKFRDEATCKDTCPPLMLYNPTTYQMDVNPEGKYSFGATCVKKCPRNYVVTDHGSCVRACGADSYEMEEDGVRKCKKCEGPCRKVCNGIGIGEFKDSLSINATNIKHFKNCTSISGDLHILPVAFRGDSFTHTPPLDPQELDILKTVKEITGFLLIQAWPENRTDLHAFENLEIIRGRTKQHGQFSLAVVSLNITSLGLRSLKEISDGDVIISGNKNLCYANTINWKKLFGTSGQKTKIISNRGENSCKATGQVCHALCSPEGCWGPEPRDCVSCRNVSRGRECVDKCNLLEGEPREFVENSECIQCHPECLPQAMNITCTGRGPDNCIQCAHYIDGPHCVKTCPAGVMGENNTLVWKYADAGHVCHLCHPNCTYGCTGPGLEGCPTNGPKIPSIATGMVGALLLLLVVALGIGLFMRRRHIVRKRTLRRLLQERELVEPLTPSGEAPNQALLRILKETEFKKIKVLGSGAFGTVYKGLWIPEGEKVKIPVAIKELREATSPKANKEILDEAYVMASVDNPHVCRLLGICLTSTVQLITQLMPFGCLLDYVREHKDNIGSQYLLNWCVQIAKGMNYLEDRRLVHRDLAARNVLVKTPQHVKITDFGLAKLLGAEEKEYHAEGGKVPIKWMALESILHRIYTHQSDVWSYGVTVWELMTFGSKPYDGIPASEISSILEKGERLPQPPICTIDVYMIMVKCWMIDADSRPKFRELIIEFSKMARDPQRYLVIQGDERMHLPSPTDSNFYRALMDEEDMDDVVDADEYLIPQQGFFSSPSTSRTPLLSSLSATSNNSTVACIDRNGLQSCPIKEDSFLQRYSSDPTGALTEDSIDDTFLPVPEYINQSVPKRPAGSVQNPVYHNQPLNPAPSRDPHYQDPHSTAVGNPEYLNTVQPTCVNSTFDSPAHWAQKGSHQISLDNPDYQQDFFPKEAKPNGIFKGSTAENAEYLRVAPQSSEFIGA

[18] = molecular target: Follistatin-related protein 3 (Homo sapiens) (UniProt O95633); assay: FSTL3 binders on small-molecule microarrays, primary screen, biochemical, small-molecule microarray, 635 nm fluorescence (AID 1105); settings: FSTL3 binding, higher = more signal;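 note: score merges emission near 667 nm and signal to noise per printed spot across three slides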
Follistatin-related protein 3 (Homo sapiens), sequence (O95633 whole entry, looked up): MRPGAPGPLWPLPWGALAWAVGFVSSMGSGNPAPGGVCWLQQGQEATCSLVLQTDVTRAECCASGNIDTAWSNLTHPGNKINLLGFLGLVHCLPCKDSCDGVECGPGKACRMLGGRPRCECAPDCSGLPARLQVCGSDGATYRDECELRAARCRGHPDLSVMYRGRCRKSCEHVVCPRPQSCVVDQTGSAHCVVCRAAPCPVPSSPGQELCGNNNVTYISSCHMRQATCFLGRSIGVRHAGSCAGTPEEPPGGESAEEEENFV

[19] = molecular target: Dickkopf-related protein 1 (Homo sapiens) (UniProt O94907); assay: DKK1 binders on small-molecule microarrays, primary screen, biochemical, small-molecule microarray, 635 nm fluorescence scan (AID 1106); settings: DKK1 binding, higher = more signal;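 note: score merges emission near 667 nm with signal to noise over three replicate slides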
Dickkopf-related protein 1 (Homo sapiens), sequence (O94907 whole entry, looked up): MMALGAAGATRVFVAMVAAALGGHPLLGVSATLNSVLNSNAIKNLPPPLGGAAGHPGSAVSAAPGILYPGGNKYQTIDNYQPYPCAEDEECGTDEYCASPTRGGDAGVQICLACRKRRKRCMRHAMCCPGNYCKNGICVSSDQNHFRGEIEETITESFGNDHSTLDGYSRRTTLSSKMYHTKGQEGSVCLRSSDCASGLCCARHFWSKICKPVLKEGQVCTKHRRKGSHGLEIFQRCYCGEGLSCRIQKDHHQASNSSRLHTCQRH

[20] = system: Inhibin beta A chain (activin A); assay: INHBA (activin A) binders on microarrays, primary screen, biochemical, small-molecule microarray, 635 nm fluorescence scan (AID 1107); settings: small-molecule microarray binding, higher = more signal;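 note: mouse activin A protein probed at 4.33 µg/mL on printed slides; score merges bound-protein fluorescence near 667 nm with spot signal-to-noise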

| SMILES | composite z-score [1] | z-score [2] | z-score [3] | z-score [4] | composite z-score [5] | z-score [6] | composite z-score [7] | composite z-score [8] | composite z-score [9] | composite z-score [10] | composite z-score [11] | composite z-score [12] | composite z-score [13] | z-score [14] | composite z-score [15] | composite z-score [16] | composite z-score [17] | composite z-score [18] | composite z-score [19] | composite z-score [20] |
| --- | --- | --- | --- | --- | --- | --- | --- | --- | --- | --- | --- | --- | --- | --- | --- | --- | --- | --- | --- | --- |
| C=C(C(=O)CC[C@@H](OC(=O)c1cccnc1)c1ccc(CO)o1)C(C)C | 1.54 | 0.813 (inactive) | -0.485 (inactive) | -0.0796 (inactive) | 1.97 | -0.601 (inactive) | -0.0415 | 1.53 | 1.14 | -0.0697 | 0.392 | -0.174 | -0.36 | 1.38 (inactive) | 1.16 | 0.803 | 0.152 | 0.933 | 0.479 | 1.04 |
| O=C1OCC=C[C@H]2OC34C=CCN(Cc5ccccc5)C(=O)[C@H]3N(CCCO)C(=O)[C@@H]4[C@@H]12 (stereo not given in full) | 0.733 | 0.393 (inactive) | -0.885 (inactive) | -0.38 (inactive) | 3.71 | 2.76 (inactive) | 0.694 | 0.319 | 0.288 | -0.0703 | 0.995 | 1.16 | 0.907 | -0.589 (inactive) | 0.0676 | 0.301 | -0.692 | 0.37 | -0.896 | 1.22 |
| C=C(/C(=C/C[C@@H](OC(C)=O)c1ccc(CO)o1)c1cnc2ccccc2c1)C(C)C | 1.55 | 1.2 (inactive) | -0.767 (inactive) | 0.375 (inactive) | 1.86 | 1.27 (inactive) | -0.11 | 1.08 | 1.07 | 0.0367 | 1.18 | -0.198 | -0.541 | -0.541 (inactive) | 1.66 | 1.32 | 0.792 | 1.45 | 1.24 | 1.39 |
| CCCC[C@@H]1C[C@H]1[C@@H](NC(=O)c1ccccc1)c1ccc(-c2ccccc2)cc1 | 0.409 | -2.02 (inactive) | 0.256 (inactive) | 2.7 (inactive) | 2.3 | -0.947 (inactive) | -0.12 | 0.364 | 0.496 | -0.117 | -0.616 | -0.0102 | 0.754 | -3.53 (inactive) | 0.0096 | -0.372 | 0.0518 | 0.12 | 0.228 | 0.715 |
| [N-]=[N+]=NCc1ccccc1[C@H]1OC(c2ccc(OCCCO)cc2)=N[C@@]1(Cc1ccccc1)C(=O)NCC(O)CO (stereo not given in full) | 1.25 | -0.286 (inactive) | 0.669 (inactive) | -1.22 (inactive) | 3.5 | 0.203 (inactive) | 0.102 | -0.116 | -0.046 | 0.0073 | 1.27 | 0.847 | 1.21 | -0.807 (inactive) | 0.782 | 1.27 | -0.187 | -0.751 | -0.651 | 0.33 |
| COc1ccc(C#Cc2ccc3c(c2)[C@]2(C(=O)N3)[C@H](C(=O)N3CCN(c4ncccn4)CC3)[C@H]3C(=O)O[C@H](c4ccccc4)[C@H](c4ccccc4)N3[C@@H]2c2ccc(O)cc2)cc1 | 1.56 | 0.77 (inactive) | 0.86 (inactive) | 1.17 (inactive) | 2.33 | -0.459 (inactive) | 0.0897 | 0.496 | 0.853 | -0.0573 | 0.707 | -0.015 | 0.612 | -0.73 (inactive) | 0.557 | 0.967 | 0.366 | 0.743 | 0.353 | 0.536 |
| CC(=O)n1cc(C(O)C2C=CC3C(=O)N(c4ccccc4)C(=O)C3N2Nc2ccc(C#N)cc2)c2ccccc21 (stereo not given) | 1.33 | -0.589 (inactive) | 1.09 (inactive) | 1.85 (inactive) | 3.4 | -0.795 (inactive) | 0.401 | -0.244 | 0.48 | -0.0804 | 0.696 | 0.415 | 1.07 | 0.888 (inactive) | 0.879 | 0.186 | -0.105 | 0.0519 | -0.817 | 0.854 |
| CCCC[C@H]1OB(O)C[C@H]2C1=C(COc1ccccc1)C[C@H]1C(=O)N(Cc3ccccc3)C(=O)[C@H]12 | 0.385 | -1.87 (inactive) | -1.54 (inactive) | -1.6 (inactive) | 1.33 | 0.194 (inactive) | -0.121 | 1.51 | 0.862 | -0.0828 | 0.412 | -0.154 | -0.283 | -0.788 (inactive) | 0.509 | 0.103 | -0.248 | 0.581 | 0.193 | 0.78 |
| COC(=O)c1nc2oc1CC[C@@H](CO)NC(=O)N(C)Cc1cn(nn1)C[C@H](Cc1ccccc1)NC2=O | 0.594 | 0.654 (inactive) | -3.35 (inactive) | -0.858 (inactive) | 2.59 | 2.05 (inactive) | -0.139 | 1.04 | 0.175 | -0.181 | 0.68 | -0.268 | 0.269 | -0.275 (inactive) | 0.133 | -0.587 | -0.647 | -0.221 | -0.4 | 0.697 |
